# PubChem BioAssay (NCATS)
# Values without a mark were called inactive. Results filed as inconclusive are left out. A call without a number means that no potency is given here. Activity calls are given as the source filed them. Unless noted, calls come from the whole dose curve; as a rule, active = well fitted curve in the direction sought with a large enough effect; inconclusive = small, poorly fitted or top-dose-only effect, or another doubt; inactive = no such curve, though single readings can be large; an effect the other way counts as inactive or inconclusive.
# Experiments:
# [1] = qHTS Assay for Identification of Small Molecule Antagonists for NFkB Signaling Pathway (AID 895; active = well fitted inhibition curve with a large enough effect in the signal ratio, with a control signal flat, not every such curve was filed as active; the % refers to the signal ratio; note: potency is the fitted concentration of half-maximal effect); conditions: NFkB beta-lactamase reporter cells, FRET ratio 460/530, stimulated with 10 pM TNF alpha; series mostly up to 38.3 µM
# How it was run: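 Beta-lactamase reporter read-out (460 and 530 nm emission ratio, 405 nm excitation, 2 hrs substrate loading RT) after 5 hr stimulation with 10 pM TNF alpha in compound-treated NFkB-bla ME-180 cells in low-serum medium.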
# [2] = qHTS Assay for Identification of Small Molecule Agonists for Thrombopoietin (TPO) Signaling Pathway (AID 917); conditions: TPO signaling pathway reporter cells, agonist qHTS, stimulated with TPO at its EC50; series mostly up to 38.5 µM; note: potency is the fitted concentration of half-maximal effect
# How it was run: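 Luciferase reporter (Glycoprotein IIb promoter) in IL-3-deprived Ba/F3 cells carrying human TPO receptor; compounds co-added with 26 pM TPO, incubated 24 h, 37 C. Steadylite luminescence measured after 10 min.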
# [3] = biological target: Muscarinic acetylcholine receptor M1 (Rattus norvegicus) (UniProt P08482); assay: qHTS Assay for Antagonists of Acetylcholine Muscarinic M1 Receptor: Kinetic Measurement of Intracellular Calcium Response (AID 943); conditions: M1-expressing cells, kinetic intracellular calcium fluorescence; series mostly up to 35.3 µM; note: nearly all actives have a fitted effect of over 75% in size; note: potency is the fitted concentration of half-maximal effect
# Muscarinic acetylcholine receptor M1 (Rattus norvegicus), sequence (P08482 whole entry, looked up): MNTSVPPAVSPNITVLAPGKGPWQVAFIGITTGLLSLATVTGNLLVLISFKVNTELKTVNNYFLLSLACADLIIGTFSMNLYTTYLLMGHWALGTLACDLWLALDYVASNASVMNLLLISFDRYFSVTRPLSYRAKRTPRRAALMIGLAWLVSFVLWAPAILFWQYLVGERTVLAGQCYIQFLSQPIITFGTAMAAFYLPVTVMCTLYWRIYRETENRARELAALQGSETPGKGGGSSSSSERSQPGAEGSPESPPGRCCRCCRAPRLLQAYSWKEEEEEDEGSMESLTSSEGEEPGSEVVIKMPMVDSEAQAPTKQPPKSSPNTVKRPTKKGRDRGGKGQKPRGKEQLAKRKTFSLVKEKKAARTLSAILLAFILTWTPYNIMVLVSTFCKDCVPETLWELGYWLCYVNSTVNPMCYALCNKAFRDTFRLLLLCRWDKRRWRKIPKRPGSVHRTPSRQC
# How it was run: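 Antagonism measured as reduction of carbachol-evoked (EC80, 100 nM final) calcium flux in rat M1-CHO cells after 10 min compound exposure. Fluo-4 signal read kinetically; ratio of maximal to basal fluorescence.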
# [4] = biological target: Muscarinic acetylcholine receptor M1 (Rattus norvegicus) (UniProt P08482); assay: qHTS Assay for Antagonists of Acetylcholine Muscarinic M1 Receptor: Measurement of IP-One Response (AID 944); conditions: CHO-M1 cells, IP-One HTRF, antagonist mode; series mostly up to 46.1 µM; note: nearly all actives have a fitted effect of over 75% in size; note: potency is the fitted concentration of half-maximal effect
# How it was run: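 IP1 accumulation measured via TR-FRET between d2-IP1 and Eu-cryptate anti-IP1 antibody after carbachol (200 nM, EC80) stimulation for 30 min; rat M1-transfected CHO cells received compound 10 min before agonist.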
# [5] = biological target: Cytochrome P450 2C19 (Homo sapiens) (UniProt P33261); assay: qHTS Assay for Inhibitors and Substrates of Cytochrome P450 2C19 (AID 899); conditions: recombinant CYP2C19, luciferin-H EGE luminescence; series mostly up to 57.1 µM; note: nearly all actives have a fitted effect of over 60% in size; note: potency is the fitted concentration of half-maximal effect
# Cytochrome P450 2C19 (Homo sapiens), sequence (P33261 whole entry, looked up): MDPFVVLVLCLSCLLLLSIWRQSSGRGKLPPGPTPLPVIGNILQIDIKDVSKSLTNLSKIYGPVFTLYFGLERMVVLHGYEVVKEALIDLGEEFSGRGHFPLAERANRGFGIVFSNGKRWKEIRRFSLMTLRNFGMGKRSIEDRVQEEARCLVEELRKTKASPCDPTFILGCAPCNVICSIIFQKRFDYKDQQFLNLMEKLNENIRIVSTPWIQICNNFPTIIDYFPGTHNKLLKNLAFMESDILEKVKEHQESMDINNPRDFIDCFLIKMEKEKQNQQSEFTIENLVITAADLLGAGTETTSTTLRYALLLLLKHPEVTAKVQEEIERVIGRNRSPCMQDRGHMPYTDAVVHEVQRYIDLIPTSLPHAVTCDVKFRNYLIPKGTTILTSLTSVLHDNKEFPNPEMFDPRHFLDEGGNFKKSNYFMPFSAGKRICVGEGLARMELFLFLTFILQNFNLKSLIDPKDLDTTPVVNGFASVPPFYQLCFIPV
# How it was run: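 5nM enzyme + 10uM Luciferin-H EGE (=KM), 50mM KPO4; cpd pin-transferred, 10 min 37C; NADPH regen, 60 min 37C; stopped w/ luciferin detection reagent, 20 min; luminescence. Normalized to 57uM ketoconazole (AC100).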
# [6] = Confirmation and Secondary Assay for Modulators of Hemoglobin Beta Chain Splicing at IVS2 654 locus (AID 910); conditions: HeLa EGFP-654 splicing reporter, GFP fluorescence, 48 h; series mostly up to 46.1 µM;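 note: HeLa cells stably carrying EGFP split by mutant beta-globin IVS2-654 intron; per-well total GFP intensity by laser scanning cytometry after 2-day treatment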
# How it was run: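 Readout: per-well total peak green fluorescence (488 nm ex, 500–520 nm em) from objects 5–250 µm, reflecting correct splicing of an EGFP-654 reporter. Compounds were applied for 2 days at 37 °C to overnight-plated HeLa EGFP-654 cells; controls were DMSO and 500 nM IVS2-654 PNA.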
# [7] = Confirmation and Secondary Assay for Modulators of Hemoglobin Beta Chain Splicing at IVS2 705 locus (AID 930); conditions: HeLa EGFP-705 splicing reporter, GFP fluorescence, 48 h; series mostly up to 46.1 µM;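 note: HeLa cells stably expressing the EGFP-705 splicing reporter; GFP fluorescence per well restored by corrected splicing of the IVS2-705 intron in EGFP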
# How it was run: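 Stable HeLa line with EGFP disrupted by mutant beta-globin intron 2 (705). Overnight attachment, then 2 days of compound at 37C, 5% CO2. Signal: peak GFP intensity summed over objects 5-250 µm.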
# [8] = qHTS Assay for Identification of Small Molecule Agonists for Hypoxia Response Element Signaling Pathway (AID 914; active = well fitted activation curve with a large enough effect in the signal ratio, with a control signal flat, not every such curve was filed as active; the % refers to the signal ratio); conditions: ME-180 (cervical carcinoma) HRE-bla reporter, beta-lactamase ratio, CoCl2, 17 h; activation: active compounds read high
# How it was run: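 Reporter activity (beta-lactamase, CCF4 460nm/530nm ratio) in HRE-bla ME-180 cells is recorded after 17 h compound exposure with EC50 CoCl2 at 37 degrees Celsius. AC50 values come from titration data.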
smiles,measurement,setting,value
NS(=O)(=O)c1cccc2c1c([N+](=O)[O-])cc1nc(O)c(O)nc12,Potency,[1],inactive
same,Potency,[2],inactive
same,Potency,[3],inactive
same,Potency,[4],inactive
COc1cc(N)c(Cl)cc1C(=O)OCCN1CCCCC1,Potency,[1],inactive
same,Potency,[2],inactive
COc1ccc(CCN(C)CCc2ccc(OC)c(OC)c2)cc1OC,Potency,[1],inactive
same,Potency,[2],inactive
O=C(O)/C(=C/c1c(C(=O)O)[nH]c2cc(Cl)cc(Cl)c12)c1ccccc1,Potency,[1],inactive
same,Potency,[2],inactive
same,Potency,[3],inactive
C#CCn1c(=O)c2c(ncn2C)n(C)c1=O,Potency,[1],inactive
same,Potency,[2],inactive
same,Potency,[3],inactive
Nc1ccc(-c2nc3ccc(-c4nc5ccc(N)cc5[nH]4)cc3[nH]2)cc1,Potency,[1],1.12 µM (active)
same,Potency,[2],inactive
same,Potency,[4],inactive
Clc1nccc2c1ccc1ccccc12,Potency,[1],inactive
same,Potency,[2],inactive
CN(C)S(=O)(=O)c1ccc2c(c1)/C(=C/c1cc3c([nH]1)CCCC3)C(=O)N2,Potency,[1],1.58 µM (active)
same,Potency,[2],inactive
same,Potency,[3],inactive
COc1cc2c(CCNC(C)=O)c[nH]c2cc1O,Potency,[1],inactive
same,Potency,[2],inactive
same,Potency,[3],inactive
same,Potency,[4],inactive
O=C1Nc2ccc(I)cc2/C1=C/c1cc(Br)c(O)c(Br)c1,Potency,[1],8.91 µM (active)
same,Potency,[2],inactive
same,Potency,[3],inactive
Cc1nc(N=Nc2ccc(S(=O)(=O)O)cc2S(=O)(=O)O)c(COP(=O)(O)O)c(C=O)c1O,Potency,[1],inactive
same,Potency,[3],inactive
same,Potency,[4],inactive
C=CC[C@H](N)C(=O)O,Potency,[1],inactive
same,Potency,[3],inactive
same,Potency,[4],inactive
N#Cc1cc2nc(O)c(O)nc2cc1[N+](=O)[O-],Potency,[1],inactive
same,Potency,[2],inactive
same,Potency,[3],inactive
CCC(=O)N1CCN(C(=O)c2ccccc2)CC1,Potency,[1],inactive
same,Potency,[2],inactive
same,Potency,[3],inactive
CCN(CC)CCOC(=O)c1cc(Cl)c(N)cc1OC,Potency,[1],inactive
same,Potency,[2],inactive
same,Potency,[4],inactive
O=C1NC(=O)c2cc(Nc3ccccc3)c(Nc3ccccc3)cc21,Potency,[1],10 µM (active)
same,Potency,[4],inactive
N=C(N)c1ccccc1,Potency,[1],inactive
same,Potency,[2],inactive
same,Potency,[3],inactive
same,Potency,[4],inactive
Cc1ccc2c(c1)C(N1CCN(C)CC1)=Nc1cccnc1N2,Potency,[1],11.2 µM (active)
same,Potency,[2],inactive
same,Potency,[3],0.0355 µM (active)
same,Potency,[4],0.0794 µM (active)
NOCC(=O)O,Potency,[1],inactive
same,Potency,[3],inactive
O=c1[nH]ccc2c(O)cccc12,Potency,[1],inactive
same,Potency,[2],inactive
same,Potency,[3],inactive
same,Potency,[4],inactive
CNCCNS(=O)(=O)c1cccc2cnccc12,Potency,[1],10 µM (active)
same,Potency,[2],inactive
same,Potency,[3],inactive
same,Potency,[4],inactive
O=C(O)C1CCNCC1,Potency,[1],inactive
same,Potency,[2],inactive
same,Potency,[4],inactive
N[C@H](C(=O)O)[C@H](O)C(=O)O,Potency,[1],inactive
same,Potency,[2],inactive
same,Potency,[3],inactive
same,Potency,[4],inactive
C=CCn1c(=O)c2c(nc(-c3ccc(S(=O)(=O)O)cc3)n2C)n(C)c1=O,Potency,[1],inactive
same,Potency,[2],inactive
same,Potency,[3],inactive
CCCCCCCCCCCCCCSCC(=O)O,Potency,[1],inactive
same,Potency,[2],inactive
same,Potency,[4],inactive
N#CC(C#N)=C(N)/C(C#N)=C/c1ccc(O)cc1,Potency,[1],inactive
same,Potency,[2],inactive
same,Potency,[3],inactive
same,Potency,[4],inactive
CCCc1c(-c2ccc(O)cc2)nn(-c2ccc(O)cc2)c1-c1ccc(O)cc1,Potency,[5],10 µM (active)
same,Potency,[3],inactive
CC(C)Cn1c(=O)n(C)c(=O)c2[nH]cnc21,Potency,[6],inactive
same,Potency,[2],inactive
same,outcome,[7],inactive
same,Potency,[3],inactive
same,Potency,[4],inactive
O=C(O)c1cc2cc(F)ccc2[nH]1,Potency,[5],inactive
same,Potency,[6],inactive
same,Potency,[2],inactive
same,outcome,[7],inactive
same,Potency,[3],inactive
C[C@](Cc1ccc(O)c(O)c1)(NN)C(=O)O,Potency,[5],inactive
O=C1Cc2c([nH]c3ccc(Br)cc23)-c2ccccc2N1,Potency,[5],inactive
same,Potency,[2],0.158 µM (active)
same,Potency,[3],inactive
NCCCCN,Potency,[6],inactive
same,Potency,[2],inactive
same,outcome,[7],inactive
same,Potency,[3],inactive
same,Potency,[4],inactive
N=C(N)SCCN,Potency,[5],inactive
same,Potency,[6],inactive
same,Potency,[2],inactive
same,outcome,[7],inactive
Cn1c(=O)c2[nH]c(-c3ccc(S(=O)(=O)O)cc3)nc2n(C)c1=O,Potency,[5],inactive
same,Potency,[2],inactive
same,Potency,[3],inactive
same,Potency,[4],inactive
CC(=O)NNC(=O)N1Cc2ccccc2Oc2ccc(Cl)cc21,Potency,[5],inactive
C=C1C(=O)O[C@@H]2[C@H]3O[C@]3(C)CCC=C(C)CC[C@@H]12,Potency,[5],inactive
Cn1c(=O)c2[nH]c(C3CCCC3)nc2n(C)c1=O,Potency,[6],inactive
same,activation,[8],-4.29%
same,Potency,[2],inactive
same,outcome,[7],inactive
same,Potency,[3],inactive
same,Potency,[4],inactive
O=c1[nH]c(=O)c2nc3ccccc3nc2[nH]1,Potency,[5],inactive
same,Potency,[2],inactive
same,Potency,[3],inactive
Oc1cc(O)c2c(c1)O[C@H](c1ccc(O)c(O)c1)[C@@H](O)C2,Potency,[5],inactive
COCc1nc2c([nH]1)c(=O)n(C)c(=O)n2CC(C)C,Potency,[5],inactive
same,Potency,[2],inactive
same,Potency,[3],inactive
same,Potency,[4],inactive
O=[N+]([O-])c1cccc2c(Br)[nH]nc12,Potency,[6],inactive
same,Potency,[2],inactive
same,outcome,[7],inactive
CC1=C(/C=C/C(C)=C/C=C/C(C)=C\C(=O)O)C(C)(C)CCC1,Potency,[6],inactive
same,outcome,[7],inactive
O=C(O)/C=C/c1ccc(O)c(O)c1,Potency,[6],inactive
same,Potency,[2],inactive
same,outcome,[7],inactive
same,Potency,[3],inactive
O=C(c1ccc2c(c1)OCCO2)N1CCCCC1,Potency,[5],inactive
Nc1nc2ccc(Cl)cc2c2nc(-c3ccco3)nn12,Potency,[5],inactive
same,Potency,[3],inactive
NC(N)=NC(N)=Nc1ccccc1,Potency,[5],inactive
same,Potency,[6],inactive
same,Potency,[2],inactive
same,outcome,[7],inactive
same,Potency,[3],inactive
same,Potency,[4],inactive
O=c1cc(-c2ccccc2)[nH]c2nc(Cl)ccc12,Potency,[5],inactive
same,Potency,[2],inactive
same,Potency,[3],inactive
same,Potency,[4],inactive
Cn1ccnc1,Potency,[5],inactive
same,Potency,[2],inactive
same,Potency,[3],inactive
same,Potency,[4],inactive
CC(=O)N[C@@H](Cc1c[nH]c2ccccc12)C(=O)OCc1cc(C(F)(F)F)cc(C(F)(F)F)c1,Potency,[5],7.94 µM (active)
same,Potency,[3],inactive
OC1(c2ccc(Cl)cc2)CCN(Cc2c[nH]c3ccccc23)CC1,Potency,[5],inactive
